# Data reported in PubChem BioAssay (EPA / NIEHS).
# Inconclusive results are not listed. Active and inactive are the calls of the source. How the source made its calls: active means hit-call score of the fitted dose curve at least 0.9, where 1 is the maximum; inconclusive means response in the unintended direction; inactive means score below 0.9.
# Read-out: HMG-CoA synthase (HMGCS2), HMGCS2 (gene 3158)
# Assay: CLD_HMGCS2_24hr: CellzDirect (CLD) Gene Expression Assay for HMG-CoA synthase (HMGCS2) at 24 hours (AID 2283691)
# Method: CLD_24hr is a cell-based, multiplexed-readout assay that uses hepatocyte, a human liver primary cell, with measurements taken at 24 hours after chemical dosing in a 96-well plate.CLD_HMGCS2_24hr is one of 16 assay component(s) measured or calculated from the CLD_24hr assay. It is designed to make measurements of mRNA induction, a form of inducible reporter, as detected with chemiluminescence signals by Quantitative Nuclease Protection Assay (qNPA) technology.Data from the assay component CLD_HMGCS2_24hr was analyzed at the endpoint, CLD_HMGCS2_24hr, in the positive analysis fitting direction relative to DMSO as the negative control and baseline of activity. Using a type of inducible reporter, gain-of-signal activity can be used to understand changes in the reporter gene as they relate to the gene HMGCS2. Furthermore, this assay endpoint can be referred to as a primary readout. To generalize the intended target to other relatable targets, this assay endpoint is annotated to the lyase intended target family, where subfamily is HMG-CoA synthase.
# Human hepatocyte cultures were treated daily for two consecutive days with fresh dosing solutions containing appropriate concentrations of the 320 ToxCast chemicals (chemical identities were blinded to CellzDirect and other ToxCast collaborators), vehicle control (0.2% DMSO), and positive control inducers as summarized in Table 1. Due to the large number of treatment groups and chemicals examined, the ToxCast chemicals were divided into two groups (spanning two independent cultures of hepatocytes from separate donor preparations (Hu778: ToxCast plates 1 and 2; Hu776: ToxCast plates 3 and 4). Each preparation of human hepatocyte cultures was treated with respective vehicle control, medium only control, set of six positive controls/reference chemicals for the five hepatic receptor pathways, and a subset of eight of the ToxCast chemicals (indoxacarb, pyrithiobac-sodium, norflurazon, cyhalofop-butyl, methomyl, thiram, acetochlor, and propiconazole). These replicate data, coupled with internal replicates designed within the blinded ToxCast chemical library, provided additional data to evaluate interindividual differences between hepatocyte preparations and their potential impact on chemical profiles.Cell morphology and integrity were evaluated using phase-contrast microscopy as an indicator of hepatocyte cell health (Tyson & Green, 1987). Cultures for each treatment group (i.e., media, vehicle [0.2% DMSO], positive control inducers [multiple concentrations], and the ToxCast chemicals [multiple concentrations]) were observed and cell morphology was assessed relative to vehicle control cultures at each harvest time point (0, 6, 24, or 48 h). […] Images were evaluated at the conclusion of the study to assess changes in cell integrity and account for the effects of chemical exposure on uncharacteristic changes in concentration-dependent gene expression profiles. The results from these determinations of apparent cytotoxicity were annotated (yes/no) alongside the corresponding qNPA data for reference.At the conclusion of each treatment period, hepatocyte cultures (96-well) were washed with 1 volume of HBSS, lysed by addition of 25 ul ArrayPlate lysis buffer (HTG, Tucson, AZ), and 70 ul/well of Denaturation Oil, denatured by incubation at 95C for 10 min, and frozen at approximately -70C until analysis by nuclease protection assay (qNPA) (Roberts et al., 2007). For qNPA analysis, cell lysates were thawed at 50C for approximately 30 min, qNPA probes were added, and samples were incubated at 95C for 10 min to begin the detection process by denaturing the target RNA, dissociating the duplexes and secondary structure hybridization. At the conclusion of the hybridization period, S1 nuclease reagent was added to each sample to digest all nonprotected nucleotides at 50C for 60-90 min. […]
SMILES,outcome,AC50
COP(=O)(OC)OC=C(Cl)Cl,inactive,
O=C(O)COc1ccc(Cl)cc1Cl,,22.5 nM (active)
N#Cc1c(Cl)c(Cl)c(Cl)c(C#N)c1Cl,inactive,
O=C(O)CCCOc1ccc(Cl)cc1Cl,inactive,
O=C(O)C(F)(F)C(F)(F)C(F)(F)C(F)(F)C(F)(F)C(F)(F)C(F)(F)F,inactive,
Oc1cc(Cl)ccc1Oc1ccc(Cl)cc1Cl,inactive,
OCCOc1ccccc1,inactive,
[2H]C1([2H])[n+]2ccccc2-c2cccc[n+]2C1([2H])[2H],inactive,
Oc1ccc(Cl)cc1Cc1ccccc1,inactive,
COC(=O)c1ccccc1S(=O)(=O)NC(=O)Nc1nc(C)nc(OC)n1,inactive,
CCS(=O)(=O)c1cccnc1S(=O)(=O)NC(=O)Nc1nc(OC)cc(OC)n1,inactive,
COc1cc(OC)nc(NC(=O)NS(=O)(=O)c2cc(NC=O)ccc2C(=O)N(C)C)n1,inactive,
O=[N+]([O-])/N=C1\NCCN1Cc1ccc(Cl)nc1,inactive,
C#CCN1C(=O)COc2cc(F)c(N3C(=O)C4=C(CCCC4)C3=O)cc21,inactive,
CNC(=O)Oc1cccc(N=CN(C)C)c1,inactive,
CNC(=O)CSP(=S)(OC)OC,inactive,
